Experiment [1] in a line: Primary qHTS for inhibitors of La Crosse Virus (LACV) - induced cell death in SH-SY5Y cells (AID 1508616).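 Further: top concentration of the series differs between compounds; 0% = infected DMSO wells and 100% = uninfected DMSO wells; higher means more rescue of cells from virus-induced death.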 The following applies: SH-SY5Y LACV cytopathicity rescue, ATP luminescence, 6 d; series mostly up to 4.29 µM. The procedure, abridged: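 Readout was luminescence from ATPLite 1step added after a 6-day LACV infection (0.01 MOI) of SH-SY5Y cells that had received pin-transferred compound 24 hr after seeding.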
Background: qHTS replaces the single test concentration by a dilution series.

Experiment [2] deals with Calcium and integrin-binding protein 1 (Homo sapiens) (UniProt Q99828). The experiment is described as follows: Validation qHTS for Identification of Calcium Integrin Binding protein 1 (CIB1) Competitor (AID 1508618). Further: potency means the concentration at half of the fitted maximal effect. The following applies: CIB1-GST / FITC-alphaIIb peptide fluorescence polarization; series mostly up to 114 µM. The procedure, abridged: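 CIB1-GST (1 uM final) incubated 15 min at room temperature with compounds (up to 114 uM), then FITC-labelled alphaIIb peptide (100 nM) added. FP read (Ex 480/Em 540) after 15 min, pH 7.4 buffer containing 5 mM CaCl2.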

Experiment [3] has the same target. Nature of the experiment: Primary qHTS for Identification of Calcium Integrin Binding Protein 1 (CIB1) Competitor (AID 1508620). Further: potency means the concentration at half of the fitted maximal effect. The following applies: CIB1-GST / FITC-alphaIIb peptide fluorescence polarization; series mostly up to 57.7 µM. The procedure, abridged: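 Fluorescence polarization competition: CIB1-GST (1 uM final) preincubated with compound 15 min at room temperature, then FITC-labeled alphaIIb peptide (100 nM final) added for another 15 min. Polarization read at Ex 480/Em 540.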

Experiment [4] can be described thus: Primary qHTS for small molecule stabilizers of the endoplasmic reticulum resident proteome: Secreted ER Calcium Modulated Protein (SERCaMP) assay (AID 1508630). Further: potency means the concentration at half of the fitted maximal effect. To be noted: SH-SY5Y GLuc-SERCaMP (Gaussia luciferase released on ER calcium loss) secretion, thapsigargin, luminescence; series mostly up to 38.4 µM. In short, it runs like this: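 GLuc-SERCaMP-expressing SH-SY5Y cells, pretreated 16 h with compound, are challenged with thapsigargin to empty ER calcium stores; after 4 h, coelenterazine is added directly to the medium and luminescence is imaged.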

Experiment [5] deals with Cytochrome P450 2D6 (Homo sapiens) (UniProt P10635). Nature of the experiment: Cytochrome P450 family 2 subfamily D member 6 (CYP2D6) small molecule antagonists: luciferase biochemical (cell-free) qHTS assay (AID 1645840; active means well fitted curve in the direction sought with a large enough effect in the repeat runs; an effect the other way counts as inactive or inconclusive; further: nearly all actives have a fitted effect of over 55% in size; further: potency means the concentration at half of the fitted maximal effect). The following applies: P450-Glo CYP2D6 enzyme, luciferin luminescence, 1 h; series mostly up to 57.4 µM. In short, it runs like this:
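P450-Glo luminescent screen: recombinant CYP2D6 enzyme–proluciferin substrate mix preincubated with compound 10 min at room temperature, then NADPH regeneration added for 1 h at room temperature. Detection reagent added for 20 min; luciferin light read as relative luminescence units.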

Experiment [6] is described as follows: A High-Content qHTS Against Drug Library for the Identification of Small Molecules that Inhibit DYT1 Early Onset Primary Dystonia-Associated Cell Pathology (AID 1645839; calls by dose curve). To be noted: HEK293 Flp-In EGFP-delE TorsinA, punctate imaging, 48 h; series mostly up to 46.1 µM. The procedure, abridged: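 Readout: %pathology, the punctate EGFP-TorsinA distribution from imaging, as the primary channel and cell count as the toxicity counterscreen. HEK293 Flp-In cells expressing delE TorsinA were induced with tetracycline and treated with compound for 48 h.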

Experiment [7] is described as follows: Confirmatory qHTS for small molecule stabilizers of the endoplasmic reticulum resident proteome: Secreted ER Calcium Modulated Protein (SERCaMP) assay (AID 1508628). Further: nearly all actives have a fitted effect of over 40% in size. Further: potency means the concentration at half of the fitted maximal effect. The following applies: SERCaMP secreted luciferase ER calcium/proteostasis reporter; series mostly up to 76.3 µM. The procedure, abridged: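 We seeded SH-SY5Y-GLuc-SERCaMP cells, added compounds (three concentrations in the primary run, eleven up to 76.6 uM in confirmation), incubated 16 h, depleted ER calcium with thapsigargin, and read luciferase 4 h later.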

Experiment [8] can be described thus: Counterscreen qHTS for small molecule stabilizers of the endoplasmic reticulum resident proteome: GLuc-NoTag assay (AID 1508627). Further: potency means the concentration at half of the fitted maximal effect. The following applies: Gaussia luciferase NoTag secretion counterscreen, luminescence, thapsigargin 100 nM for final 4 h; series mostly up to 76.4 µM. The procedure, abridged:
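SH-SY5Y cells stably expressing constitutively secreted GLuc (no SERCaMP tag) were pre-incubated 5 h, treated with compound for 19 h, then 100 nM thapsigargin for 4 h at 37C; medium GLuc read by coelenterazine luminescence.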
On the technique in general: Counterscreens check selectivity or assay interference.

Experiment [9] can be described thus: Cell Viability qHTS for small molecule stabilizers of the endoplasmic reticulum resident proteome (AID 1508629).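 Further: compound exposure about 46 h in total before the viability read.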 Further: potency means the concentration at half of the fitted maximal effect.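 On max response: human SH-SY5Y neuroblastoma cells carrying the GLuc-SERCaMP reporter; on the % scale 0 is the no-effect control and ±100 the full control effect.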 The following applies: cell viability counter-screen, 100 nM thapsigargin for final 4 h.
The target of experiment [10] is Calcium and integrin-binding protein 1 (Homo sapiens) (UniProt Q99828). Nature of the experiment: Confirmatory qHTS for Identification of Calcium Integrin Binding Protein 1 (CIB1) Competitor (AID 1508617). Further: potency means the concentration at half of the fitted maximal effect; nearly all actives have a fitted effect of over 65% in size. The following applies: CIB1 binding competition assay, biochemical qHTS. The procedure, abridged:
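Compounds at up to 114 uM final met 1 uM GST-tagged CIB1 for 15 min at room temperature (HEPES pH 7.4, 5 mM CaCl2). FITC-labelled alphaIIb peptide, 100 nM, added; polarization read after 15 min more.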

Values joined by “and” are separate entries in the source; they are usually repeats but may differ in a detail not shown here. Equal values may be shown once. Results filed as inconclusive are left out. A structure can be active in one record and inactive in another. Active and inactive are the calls of the source. Unless noted, the call rests on the fitted dose curve; in most records, active means well fitted curve in the direction sought with a large enough effect; inconclusive means small, poorly fitted or top-dose-only effect, or another doubt; inactive means no such curve, though single readings can be large; an effect the other way counts as inactive or inconclusive.

Calcium and integrin-binding protein 1 (Homo sapiens), sequence (Q99828 whole entry, looked up): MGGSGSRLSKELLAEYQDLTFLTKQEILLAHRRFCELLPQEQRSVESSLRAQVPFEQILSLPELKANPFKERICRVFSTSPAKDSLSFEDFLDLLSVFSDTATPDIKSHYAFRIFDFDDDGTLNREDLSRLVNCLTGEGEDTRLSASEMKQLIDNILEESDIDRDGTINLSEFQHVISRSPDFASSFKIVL
Cytochrome P450 2D6 (Homo sapiens), sequence (P10635 whole entry, looked up): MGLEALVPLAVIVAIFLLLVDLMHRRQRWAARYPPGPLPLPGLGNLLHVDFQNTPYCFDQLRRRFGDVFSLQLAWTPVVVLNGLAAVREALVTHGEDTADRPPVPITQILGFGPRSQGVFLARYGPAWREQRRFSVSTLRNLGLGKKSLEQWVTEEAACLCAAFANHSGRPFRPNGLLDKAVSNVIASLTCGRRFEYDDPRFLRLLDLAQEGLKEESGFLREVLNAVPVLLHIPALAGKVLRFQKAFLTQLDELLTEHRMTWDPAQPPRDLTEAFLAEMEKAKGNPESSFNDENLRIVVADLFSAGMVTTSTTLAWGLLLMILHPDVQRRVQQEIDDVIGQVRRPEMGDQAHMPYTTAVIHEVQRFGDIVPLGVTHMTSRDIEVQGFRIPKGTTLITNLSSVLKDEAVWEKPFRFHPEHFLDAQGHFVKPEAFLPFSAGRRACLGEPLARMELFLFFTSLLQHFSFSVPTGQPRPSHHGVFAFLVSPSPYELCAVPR

`Nc1c2c(nc3ccccc13)CCCC2`: the Potency result in experiment [1], in experiment [2], in [3] and in [4] was “inactive” throughout. Moreover, the Potency in [5] was 9.77 µM (active).
On to `CCC1(c2ccccc2)C(=O)NCNC1=O`, for which the Potency entry in experiment [1], in experiment [2], in [4], in experiment [6] and in experiment [5] was “inactive” each time.
As for `COc1cc2nc(N(C)CCCNC(=O)C3CCCO3)nc(N)c2cc1OC` (stereo unspecified), the Potency result in experiment [1], in experiment [2] and in [4] was “inactive” throughout.
Regarding `CC[C@@]1(O)C(=O)OCc2c1cc1n(c2=O)Cc2cc3c(CN(C)C)c(O)ccc3nc2-1`, the Potency entry in [1], in [4], in [6] and in experiment [5] was “inactive” each time. Moreover, the Potency in experiment [2] is 14.1 µM (active).
`COc1cc2nc(N3CCN(C(=O)C4COc5ccccc5O4)CC3)nc(N)c2cc1OC` (stereo unspecified): the Potency result in experiment [1], in experiment [2], in experiment [3], in experiment [4] and in experiment [5] was “inactive” in each case.
`CN1CCN2c3ccccc3Cc3ccccc3C2C1` (stereo unspecified): the Potency entry in experiment [1], in experiment [2] and in experiment [4] was “inactive” throughout.
`CC(C)C(=O)Nc1ccc([N+](=O)[O-])c(C(F)(F)F)c1`: the Potency entry in experiment [1], in experiment [2] and in experiment [4] was “inactive” throughout.
On to `CC(C)Cc1ccc(C(C)C(=O)O)cc1` (stereo unspecified), for which the Potency entry in [1], in experiment [4], in experiment [6] and in [5] was “inactive” each time.
With `Cc1ccc(C(=O)Nc2ccc(S(=O)(=O)O)c3cc(S(=O)(=O)O)cc(S(=O)(=O)O)c23)cc1NC(=O)c1cccc(NC(=O)Nc2cccc(C(=O)Nc3cc(C(=O)Nc4ccc(S(=O)(=O)O)c5cc(S(=O)(=O)O)cc(S(=O)(=O)O)c45)ccc3C)c2)c1`, the Potency result in experiment [1], in [4], in experiment [6] and in [5] was “inactive” each time. In experiment [7], the Potency was 15.8 µM (active).
In the case of `CS(=O)(=O)Nc1ccc([N+](=O)[O-])cc1Oc1ccccc1`, the Potency entry in [1], in [4], in experiment [6] and in [5] was “inactive” in each case.
Regarding `CN1CCN(CCCN2c3ccccc3Sc3ccc(Cl)cc32)CC1`, the Potency entry in experiment [1], in [3] and in experiment [4] was “inactive” in each case. In experiment [5], the Potency was 0.155 µM (active).
Consider `NCCCCCC(=O)O`, for which the Potency entry in experiment [1], in experiment [2] and in experiment [5] was “inactive” in each case. Further, the Potency entry in [4] is “inactive and 33.5 µM (active)”.
For `CCOC(=O)Nc1ccc(NCc2ccc(F)cc2)nc1N`, the Potency result in experiment [1], in experiment [3], in experiment [4] and in experiment [6] was “inactive” each time. In addition, the Potency in experiment [5] is 3.09 µM (active).
Take `CC1(CN2CCC(n3c(=O)[nH]c4ccccc43)CC2)OCc2ccccc2-n2cccc21` (stereo unspecified): the Potency result in experiment [1], in experiment [3] and in experiment [4] was “inactive” throughout. Also, the Potency in experiment [5] was 1.38 µM (active).
For the compound `Clc1ccc2nsnc2c1NC1=NCCN1`, the Potency entry in experiment [1] and in experiment [4] was “inactive” in each case. Moreover, the Potency in experiment [5] is 17.4 µM (active).
As to `O=C1N(c2ccccc2)c2ccccc2C1(Cc1ccncc1)Cc1ccncc1`, the Potency result in experiment [1], in experiment [2], in [4] and in [5] was “inactive” throughout.
As for `Cn1c(=O)c2[nH]cnc2n(C)c1=O`, the Potency result in experiment [1], in experiment [2], in experiment [4] and in experiment [5] was “inactive” throughout.
As for `O=c1c(O)c(-c2ccc(O)c(O)c2)oc2cc(O)cc(O)c12`, the Potency result in [1], in experiment [3], in [8] and in experiment [4] was “inactive” each time. For the same compound, in experiment [9], the max response was -19.3% (inactive) and 6.63% (inactive) and -20.3% (inactive).
In the case of `O=C1c2c(O)ccc(O)c2C(=O)c2c(NCCNCCO)ccc(NCCNCCO)c21`, the Potency is 22.4 µM (active) and 20 µM (active) in experiment [10]; 20 µM (active) in experiment [2]; 30.4 µM (active) and 25.1 µM (active) in [3]. The Potency entry in experiment [4] and in experiment [6] was “inactive” each time.
In the case of `CN(Cc1cnc2nc(N)nc(N)c2n1)c1ccc(C(=O)N[C@@H](CCC(=O)O)C(=O)O)cc1`, the Potency result in [1], in [4] and in experiment [5] was “inactive” throughout.
Regarding `CN(C)CCCN1c2ccccc2CCc2ccc(Cl)cc21`, the Potency entry in experiment [1], in experiment [7] and in [4] was “inactive” each time. Moreover, the max response in [9] was -4.23% (inactive).
For the compound `CC1COc2c(N3CCN(C)CC3)c(F)cc3c(=O)c(C(=O)O)cn1c23` (stereo unspecified), the Potency entry in [1], in experiment [4], in experiment [6] and in [5] was “inactive” each time.
For the compound `CN(C)C(=N)N=C(N)N`, the Potency entry in experiment [1] and in [6] was “inactive” in each case.
As for `Cn1c(=O)c2c(ncn2C)n(C)c1=O`, the Potency entry in experiment [1], in experiment [8], in experiment [7], in experiment [4] and in [5] was “inactive” throughout. The max response in experiment [9] was 8.95% (inactive) [middle of 5 runs].
As for `CC(COc1ccccc1)N(CCCl)Cc1ccccc1` (stereo unspecified), the Potency entry in experiment [1], in experiment [3] and in experiment [4] was “inactive” in each case. For the same compound, the Potency in [5] was 0.723 µM (active).
In the case of `COC(=O)Nc1nc2ccc(C(=O)c3cccs3)cc2[nH]1`, the Potency result in [2], in experiment [3], in [4], in experiment [6] and in experiment [5] was “inactive” in each case.
Take `CC[N+](CC)(CC)CCOc1cccc(OCC[N+](CC)(CC)CC)c1OCC[N+](CC)(CC)CC`: the Potency result in experiment [1], in experiment [4], in experiment [6] and in experiment [5] was “inactive” each time.
As for `Clc1ccccc1C(c1ccccc1)(c1ccccc1)n1ccnc1`, the Potency entry in [1] was “inactive”. In experiment [5], the Potency is 9.77 µM (active).
Regarding `COc1cc2nc(N3CCN(C(=O)c4ccco4)CC3)nc(N)c2cc1OC`, the Potency result in [1], in experiment [2], in [4] and in [5] was “inactive” in each case.
On to `Cc1ccccc1N1C(=O)c2cc(S(N)(=O)=O)c(Cl)cc2NC1C` (stereo unspecified), for which the Potency entry in experiment [1], in [3], in experiment [4] and in experiment [5] was “inactive” each time.
On to `NC(=O)OCC(COC(N)=O)c1ccccc1`, for which the Potency entry in experiment [1], in experiment [2], in [4] and in experiment [5] was “inactive” in each case.
Consider `Cc1cn([C@H]2C[C@H](N=[N+]=[N-])[C@@H](CO)O2)c(=O)[nH]c1=O`, for which the Potency result in experiment [1], in experiment [4] and in [5] was “inactive” in each case.
As for `COc1ccc(CCN(C)CCCC(C#N)(c2ccc(OC)c(OC)c2)C(C)C)cc1OC` (stereo unspecified), the Potency entry in [8], in experiment [4] and in experiment [5] was “inactive” throughout. In addition, in [7], the Potency was 20 µM (active). The max response in experiment [9] is -5.84% (inactive).
As to `CC1(C)O[C@H]2CC(=O)OC[C@]23[C@H]2CC[C@@]4(C)[C@H](c5ccoc5)OC(=O)[C@H]5O[C@]54[C@]2(C)C(=O)C[C@@H]13`, the Potency entry in experiment [4] and in experiment [5] was “inactive” in each case.
On to `CS(=O)(=O)CCNCc1ccc(-c2ccc3ncnc(Nc4ccc(OCc5cccc(F)c5)c(Cl)c4)c3c2)o1`, for which the Potency result in experiment [1], in experiment [3], in experiment [7] and in experiment [4] was “inactive” each time.
Take `O=C(Nc1ccc([N+](=O)[O-])cc1Cl)c1cc(Cl)ccc1O`: the Potency entry in experiment [1], in [7] and in experiment [4] was “inactive” throughout. The Potency was 3.98 µM (active) in experiment [8], 5.01 µM (active) in [9] and 13.5 µM (active) in experiment [5].

The record behind these values is PubChem BioAssay (NCATS).
